Assay outcomes deposited in PubChem BioAssay by The Scripps Research Institute Molecular Screening Center.
Compounds with a hit are over-represented: about 2.3% of the library has one in this group of screens.
CHRM1 agonist: human M1 muscarinic receptor agonists, primary screen, Fluo-8 calcium fluorescence, CHO-K1 cells, HTS; Muscarinic acetylcholine receptor M1 (Homo sapiens), P11229; CHO-K1 hM1, agonist mode; 0% DMSO, 100% acetylcholine EC100; activation, % at 3 µM; 0.33% of 360,000 active; AID 588814, 2011;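 active means activation above the run's mean compound activation plus 3 SD, cut at about 16% in these data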;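 further: peak over basal fluorescence ratio within a 140 s kinetic read after compound addition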
Target sequence (P11229 whole entry, looked up): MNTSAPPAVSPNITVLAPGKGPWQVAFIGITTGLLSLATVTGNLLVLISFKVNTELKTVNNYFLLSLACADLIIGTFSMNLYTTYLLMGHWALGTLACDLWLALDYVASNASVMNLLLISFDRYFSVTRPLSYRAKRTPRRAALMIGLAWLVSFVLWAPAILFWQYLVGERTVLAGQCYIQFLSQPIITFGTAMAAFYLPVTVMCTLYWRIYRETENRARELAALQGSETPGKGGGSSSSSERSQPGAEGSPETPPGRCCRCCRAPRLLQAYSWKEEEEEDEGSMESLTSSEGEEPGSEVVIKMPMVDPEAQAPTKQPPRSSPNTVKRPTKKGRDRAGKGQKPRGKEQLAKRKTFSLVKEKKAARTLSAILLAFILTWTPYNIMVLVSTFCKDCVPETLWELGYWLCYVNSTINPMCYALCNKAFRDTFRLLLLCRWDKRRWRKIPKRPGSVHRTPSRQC
CHO-K1 Ca antag: counter-screen for M1 antagonists: effect in parental CHO-K1 cells; inhibition, % at 3 µM; ATP-induced calcium, Fluo-8 fluorescence; 0.6% of 360,000 active;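 active means inhibition above a per-plate cutoff, the plate's mean sample inhibition plus 3 SD, cut at about 24% in these data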;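 further: 0% = DMSO plus EC80 ATP and 100% = DMSO alone without ATP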
M1 PAM parental: nonselective calcium activators in parental CHO-K1 cells, primary screen, counter-screen for M1 PAM project, cell-based, Fluo-8 calcium fluorescence, full deck, 1536-well | ATP EC20; 0% at ATP EC20, 100% at ATP max | activation, % at 3 µM | 0.02% of 360,000 active | AID 602247, 2012;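 active means activation above the run cutoff, the mean activation of all test compounds plus 3 SD, cut at about 40% in these data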;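 further: peak over basal fluorescence ratio in a 140 s read after ATP addition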
CHO-K1 Ca ag: counter-screen for M1 agonists: effect in parental CHO-K1 cells; Fluo-8 calcium fluorescence; scaled to maximal ATP response, vehicle zero; 0.48% of 360,000 active; activation, % at 3 µM; in the data active means activation above about 15%;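 further: untransfected CHO-K1 host cells lacking M1 receptor as counterscreen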
CHRM1 antagonist: human M1 muscarinic receptor antagonists, primary screen, CHO-K1 cells, Fluo-8 calcium fluorescence, 1536-well. Muscarinic acetylcholine receptor M1 (Homo sapiens), P11229. CHO-K1 hM1, ACh EC80 antagonist. inhibition, % at 3 µM. 1.3% of 360,000 active;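 active means percent inhibition above its own plate's cutoff, namely the mean of that plate's compound wells plus 3 SD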;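 further: peak over basal fluorescence ratio during 140 s after agonist addition; 0% = ACh EC80 plus DMSO and 100% = DMSO alone without agonist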
CHRM1 PAM: human M1 muscarinic receptor positive allosteric modulators, primary screen, CHO-K1 cells, Fluo-8 calcium fluorescence, 1536-well; Muscarinic acetylcholine receptor M1 (Homo sapiens), P11229; CHO-K1 hM1, ACh EC20; 0% = ACh EC20, 100% = maximal ACh; activation, % at 3 µM; 0.088% of 360,000 active; in the data active means activation above about 19%, passing the limit was not always enough
Starred values were filed as active, the others as inactive.

SMILES	CHRM1 agonist	CHO-K1 Ca antag	M1 PAM parental	CHO-K1 Ca ag	CHRM1 antagonist	CHRM1 PAM
CCN(CC)c1ccc(S(=O)(=O)N2CCOCC2)cc1NC(=O)COC(=O)/C=C/c1ccccc1	-1.4	-13.8	12.2	5.9	32.4*	-13.2
O=[N+]([O-])c1cnn(-c2nc(-c3cccs3)cc(C(F)(F)F)n2)c1	-2.7	-11.2	-1.5	1.0	-4.3	4.4
O=S1(=O)C=CC(c2ccccc2)C1 (stereo unspecified)	-3.2	-6.3	7.4	0.3	-7.7	8.2
O=C1N[C@@H](Cc2c[nH]c3ccccc23)COC(=O)[C@@H](Cc2ccc(F)cc2)CC/C=C/C[C@@H]1CC(=O)N(CCO)Cc1ccccc1	-5.0	-19.2	17.4	1.0	-5.3	6.0
CC[N+](CC)(CC)CCOc1ccc(/C=C/c2ccccc2)cc1	-7.1	2.9	-2.2	-0.3	94.7*	-26.7
CCOC(=O)CN1C(=N)N(c2nc(NC(C)C)nc(OC)n2)CC1=O	-0.9	-10.5	-0.8	-0.4	-10.9	12.7
COc1ccc(C#Cc2ccc3c(c2)O[C@@H](CN(C)C(=O)Nc2cccc(OC)c2)[C@H](C)CN([C@@H](C)CO)S3(=O)=O)cc1	-3.5	13.2	-6.3	1.4	4.0	-11.6
COc1cc(C(=O)Nc2cccc(-n3cnnn3)c2)cc(OC)c1OC	-0.4	-12.6	15.1	3.9	-1.7	1.3
Oc1ccccc1-c1cc(C(F)(F)C(F)F)[nH]n1	3.8	-11.3	1.1	8.9	10.5	-13.4
C/C(=N\NC(=O)c1ccccc1)c1ccc(-n2ccnc2)cc1	-5.2	27.9*	-14.2	-0.1	9.7	-5.6
Cn1c(=O)c2c(nc(CN3CCN(CCO)CC3)n2Cc2cccc3ccccc23)n(C)c1=O	-4.0	25.6*	-7.9	0.0	9.2	0.6
COC(=O)c1sc(NC(=O)CSc2nnnn2-c2ccc(C)cc2C)nc1C	1.0	26.0*	-6.1	-0.3	-6.3	9.0
COc1ccccc1NC(=O)NCC(c1ccco1)N1CCCCC1 (stereo unspecified)	-6.2	-12.8	1.0	0.5	-3.6	3.0
Cc1ccc2nc(-c3ccccc3)cc(C(=O)NCCCn3ccnc3)c2c1	-4.5	1.3	10.5	2.7	-5.2	6.0
COc1ccc(-c2cc(C(=O)N3CCN(c4ccccn4)CC3)c3ccccc3n2)cc1	-0.4	0.8	14.9	4.7	30.2*	-10.4
O=C(C[n+]1cccc(Br)c1)c1ccccc1	-6.7	0.3	9.7	1.2	-9.0	14.1
COc1ccc([C@H]2CC(=O)C=C(c3ccc(F)cc3OCc3ccccc3)C2)cc1OC	-0.9	15.7	1.1	2.4	50.5*	-15.0
Nc1c(C(=O)c2ccccc2)sc2nsc(SCCN3CCCC3)c12	11.2	9.7	8.5	16.5*	55.4*	-26.2
Cc1occc1C(=O)N1CCCC(CCC(=O)NCc2ccc(F)c(F)c2)C1 (stereo unspecified)	-5.7	-13.3	10.8	0.7	-6.5	11.3
CCc1ccc(CCC(=O)Nc2sc3c(c2C#N)CCCC3)o1	-6.4	-6.0	15.1	0.4	1.5	-3.0
Cc1ccc(-c2nn(CC(=O)N(C)C)c(=O)c3ccccc23)cc1S(=O)(=O)N(C)C	-2.8	-31.4	11.8	0.4	-50.2	21.2*
O=C(NCCN1CCOCC1)c1ccc2c(c1)N(Cc1ccccc1F)C(=O)CS2	-2.5	-14.1	20.8	0.5	59.1*	-17.8
CCCCNc1c(-c2ccc(OC)c(Sc3ccc(OC)cc3)c2)nc2ccccn12	-4.1	-8.4	2.4	6.7	50.2*	-20.4
CCN(CC)CCNC(=O)c1ccc(NC(=O)c2cc(S(=O)(=O)N3CCCCC3)ccc2C)cc1	-7.6	-15.6	7.7	2.2	93.5*	-25.6
Cc1ccc(-n2cc(C(C)(C)C)[nH]c2=S)cc1	-3.8	25.6*	-5.3	-0.1	27.0	-8.2
SMILES	CHRM1 agonist	CHO-K1 Ca antag	M1 PAM parental	CHO-K1 Ca ag	CHRM1 antagonist	CHRM1 PAM
CCOc1ccc(/C=C/C(O)=C2/C(=O)NC3(C)CC2c2ccccc2O3)cc1OC (stereo unspecified)	-0.4	-1.8	-9.1	8.2	44.0*	-15.1
COCc1ccc(C(=O)N(C)CC2CCCN(CCc3ccccc3F)C2)o1 (stereo unspecified)	-5.1	-14.3	7.6	-0.1	48.4*	-19.9
Cc1nc(CCNC(=O)c2cc(COc3ccc(F)cc3Cl)on2)sc1C	-3.5	-16.2	14.7	4.3	-28.5	-4.0
O=C(NCc1ccc(F)cc1)c1ccncc1	-0.5	7.2	-8.6	-0.1	9.0	0.8
COC(=O)c1sccc1S(=O)(=O)Nc1ccc(C(O)(C(F)(F)F)C(F)(F)F)cc1	66.4*	8.4	3.3	60.6*	38.7*	-32.5
COc1ccc(N2C(=O)CC2(C#N)c2ccc(OCc3ccccc3)cc2)cc1 (stereo unspecified)	-0.3	-19.4	15.2	0.0	-8.0	4.5
COc1cccc(/C=N/NC(=O)c2cccc3ccccc23)c1OC	-1.8	-10.1	15.9	1.1	-15.3	3.8
c1ccc(-c2nc(N3CCCCC3)nc3ccccc23)cc1	-4.6	-2.6	14.5	0.1	6.0	-2.2
COc1ccccc1Nc1nc(N)nc(CN2CCC(Cc3ccccc3)CC2)n1	-4.8	1.9	-2.0	0.6	15.7	-14.8
CSc1ccc(CN2CCC(Oc3cccc(C(=O)N4CCCC4)c3)CC2)cc1	-5.9	2.3	-0.6	1.6	75.2*	-22.7
Cc1nc2ccccc2n1Cc1ccccc1Br	1.9	15.0	-8.6	23.2*	9.9	-11.5
CCOC(=O)C1CCN(c2ncnc3nc[nH]c23)CC1	0.1	13.9	9.2	-0.3	-15.9	10.1
COc1cc2c(cc1N)-c1ccc(N)cc1C2	-3.3	-6.7	-7.9	-0.3	4.2	-7.4
O=C(Nc1c(F)cccc1F)c1cnc(N2CCN(c3ccccn3)CC2)c2ccccc12	-0.6	29.6*	-8.8	5.1	20.5	-5.4
CCC1CCCCN1CCCNC(=O)C1CCN(c2nnc(-n3cccc3)s2)CC1 (stereo unspecified)	-6.4	-7.2	0.2	-0.1	94.7*	-25.1
C=CC[C@@H](CC(=O)N[C@H](CO)Cc1ccccc1)C(=O)NC[C@H](OC(=O)[C@@H](CC=C)Cc1ccc(F)cc1)c1ccccc1	-3.6	-4.1	1.5	3.9	34.3*	-18.6
Cn1c(-c2ccccc2)cnc1NCc1cc2c(cc1[N+](=O)[O-])OCO2	-7.5	-14.9	19.8	4.3	-0.7	-3.0
COc1ccccc1OCCNC(=O)c1ccc(NC(=O)CC2SC(N3CCCC3)=NC2=O)cc1 (stereo unspecified)	-3.1	-12.5	0.5	-0.7	-6.5	7.4
